About 2,000 (36%) of roughly 5,500 compounds were called active. Inconclusive results (about 18%) are left out. No stated cut-off is given here; in the data, active means normalized growth mostly below about 0.91 (no sharp cut-off); inconclusive means no clear call, values can overlap the other calls; inactive means mostly above about 0.92. This is one part of the list.
Assay: chemical genetic growth profiling, strain panel (AID 1159580);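 further: tested at 20 µM; growth read once vehicle control cultures reached saturation at 30 °C; 1 = growth at the plate median or of vehicle wells; lower values mean less growth of the strain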
Conditions: growth OD

Measured: normalized growth

CO[C@@]1(NC(=O)Cc2cccs2)C(=O)N2C(C(=O)O)=C(COC(N)=O)CS[C@@H]21
inactive: S. cerevisiae deletion strains, locus YJR066W, strain TOR1, hits give low values 0.995 | S. cerevisiae deletion strains, locus YKL009W, strain mrt4, hits give low values 1.01 | S. cerevisiae deletion strains, locus YKL068W, hits give low values 0.992 | S. cerevisiae deletion strains, locus YKL085W, strain MDH1 (second series), hits give low values 0.992 | S. cerevisiae deletion strains, locus YKL085W, strain MDH1, hits give low values 0.992 | S. cerevisiae deletion strains, locus YKL160W, strain elf1, hits give low values 0.927 | S. cerevisiae deletion strains, locus YKL190W, strain CNB1, hits give low values 1.01 | S. cerevisiae deletion strains, locus YKR001C, strain vps1, hits give low values 0.995 | S. cerevisiae deletion strains, locus YKR026C, strain gcn3, hits give low values 0.977 | S. cerevisiae deletion strains, locus YKR091W, strain srl3, hits give low values 0.971 | S. cerevisiae deletion strains, locus YLL001W, strain dnm1, hits give low values 0.966 | S. cerevisiae deletion strains, locus YLL026W, hits give low values 0.986 | S. cerevisiae deletion strains, locus YLL041C, strain sdh2, hits give low values 0.971 | S. cerevisiae deletion strains, locus YLR027C, strain aat2, hits give low values 0.985 | S. cerevisiae deletion strains, locus YLR039C, strain RIC1, hits give low values 0.998 | S. cerevisiae deletion strains, locus YLR058C, strain SHM2, hits give low values 1.01 | S. cerevisiae deletion strains, locus YLR102C, strain apc9, hits give low values 0.989 | S. cerevisiae deletion strains, locus YLR113W, strain HOG1, hits give low values 1.06 | S. cerevisiae deletion strains, locus YLR221C, strain rsa3, hits give low values 1 | S. cerevisiae deletion strains, locus YLR258W, strain gsy2, hits give low values 0.976 | S. cerevisiae deletion strains, locus YLR262C, strain YPT6 (second series), hits give low values 0.98 | S. cerevisiae deletion strains, locus YLR262C, strain YPT6, hits give low values 1.01 | S. cerevisiae deletion strains, locus YLR268W, strain sec22, hits give low values 0.993 | S. cerevisiae deletion strains, locus YLR320W, strain mms22, hits give low values 0.977 | S. cerevisiae deletion strains, locus YLR330W, strain CHS5, hits give low values 1 | S. cerevisiae deletion strains, locus YLR342W, strain FKS1 (second series), hits give low values 0.985 | S. cerevisiae deletion strains, locus YLR342W, strain FKS1, hits give low values 0.953 | S. cerevisiae deletion strains, locus YLR357W, strain rsc2, hits give low values 0.915 | S. cerevisiae deletion strains, locus YLR370C, strain arc18, hits give low values 0.961 | S. cerevisiae deletion strains, locus YLR371W, strain rom2, hits give low values 0.992 | S. cerevisiae deletion strains, locus YLR384C, strain iki3, hits give low values 0.968 | S. cerevisiae deletion strains, locus YLR418C, strain cdc73, hits give low values 0.988 | S. cerevisiae deletion strains, locus YML016C, strain PPZ1, hits give low values 1 | S. cerevisiae deletion strains, locus YML032C, strain rad52, hits give low values 0.994 | S. cerevisiae deletion strains, locus YML120C, strain ndi1, hits give low values 0.986 | S. cerevisiae deletion strains, locus YML124C, strain tub3, hits give low values 0.993 | S. cerevisiae deletion strains, locus YMR058W, strain fet3, hits give low values 0.984 | S. cerevisiae deletion strains, locus YMR078C, strain ctf18, hits give low values 0.993 | S. cerevisiae deletion strains, locus YMR125W, strain sto1, hits give low values 0.963 | S. cerevisiae deletion strains, locus YMR129W, hits give low values 0.971 | S. cerevisiae deletion strains, locus YMR205C, strain PFK2, hits give low values 0.988 | S. cerevisiae deletion strains, locus YMR223W, strain ubp8, hits give low values 0.998 | S. cerevisiae deletion strains, locus YMR231W, strain pep5, hits give low values 0.98 | S. cerevisiae deletion strains, locus YMR307W, strain GAS1, hits give low values 0.975 | S. cerevisiae deletion strains, locus YNL067W, strain RPL9B, hits give low values 1 | S. cerevisiae deletion strains, locus YNL071W, strain lat1, hits give low values 0.973 | S. cerevisiae deletion strains, locus YNL153C, strain GIM3, hits give low values 1.02 | S. cerevisiae deletion strains, locus YNL183C, strain NPR1, hits give low values 1 | S. cerevisiae deletion strains, locus YNL209W, strain ssb2, hits give low values 0.972 | S. cerevisiae deletion strains, locus YNL233W, strain BNI4, hits give low values 1 | S. cerevisiae deletion strains, locus YNL248C, strain rpa49, hits give low values 0.916 | S. cerevisiae deletion strains, locus YNL250W, strain rad50, hits give low values 1.01 | S. cerevisiae deletion strains, locus YNL271C, strain bni1, hits give low values 0.985 | S. cerevisiae deletion strains, locus YNL298W, strain CLA4, hits give low values 0.975 | S. cerevisiae deletion strains, locus YNL307C, strain MCK1, hits give low values 1 | S. cerevisiae deletion strains, locus YNL322C, strain KRE1 (second series), hits give low values 0.972 | S. cerevisiae deletion strains, locus YNL322C, strain KRE1, hits give low values 1.01 | S. cerevisiae deletion strains, locus YNR049C, strain mso1, hits give low values 0.953 | S. cerevisiae deletion strains, locus YNR052C, strain pop2, hits give low values 1 | S. cerevisiae deletion strains, locus YOL006C, strain TOP1, hits give low values 1.08 | S. cerevisiae deletion strains, locus YOL012C, strain htz1 1.61 | S. cerevisiae deletion strains, locus YOL147C, strain pex11, hits give low values 0.992 | S. cerevisiae deletion strains, locus YOR001W, strain rrp6, hits give low values 1 | S. cerevisiae deletion strains, locus YOR061W, strain CKA2, hits give low values 1.01 | S. cerevisiae deletion strains, locus YOR069W, strain VPS5, hits give low values 1 | S. cerevisiae deletion strains, locus YOR070C, strain gyp1, hits give low values 0.979 | S. cerevisiae deletion strains, locus YOR080W, strain dia2, hits give low values 0.986 | S. cerevisiae deletion strains, locus YOR083W, strain WHI5, hits give low values 0.894 | S. cerevisiae deletion strains, locus YOR106W, strain vam3, hits give low values 0.951 | S. cerevisiae deletion strains, locus YOR136W, strain idh2, hits give low values 1 | S. cerevisiae deletion strains, locus YOR144C, strain elg1, hits give low values 0.998 | S. cerevisiae deletion strains, locus YOR184W, strain ser1, hits give low values 1.02 | S. cerevisiae deletion strains, locus YOR231W, strain MKK1, hits give low values 1.09 | S. cerevisiae deletion strains, locus YOR265W, strain rbl2, hits give low values 0.999 | S. cerevisiae deletion strains, locus YOR270C, strain vph1, hits give low values 0.936 | S. cerevisiae deletion strains, locus YOR290C, strain snf2, hits give low values 0.945 | S. cerevisiae deletion strains, locus YOR316C, strain cot1, hits give low values 0.995 | S. cerevisiae deletion strains, locus YPL051W, strain arl3, hits give low values 0.977 | S. cerevisiae deletion strains, locus YPL078C, strain atp4, hits give low values 0.937 | S. cerevisiae deletion strains, locus YPL106C, strain sse1, hits give low values 0.96 | S. cerevisiae deletion strains, locus YPL240C, strain hsp82, hits give low values 0.984 | S. cerevisiae deletion strains, locus YPL256C, strain CLN2, hits give low values 1.08 | S. cerevisiae deletion strains, locus YPR119W, strain clb2, hits give low values 0.992 | S. cerevisiae deletion strains, locus YPR141C, strain kar3, hits give low values 0.994 | S. cerevisiae deletion strains, locus YPR163C, strain tif3, hits give low values 1 | S. cerevisiae deletion strains, locus YPR167C, strain met16, hits give low values 0.998 | S. cerevisiae deletion strains, strain wtn01, hits give low values 0.99 | S. cerevisiae strains, strain wild type, hits give low values 1.01
